The text below walks through data of PubChem BioAssay.

A short description of assay [1]: growth inhibition of DIPG glioma cells, dose response, cell-based, SU-DIPG-XVII, MIPE5.0, CellTiter-Glo, qHTS (AID 1347060; cut-off not given, nearly all actives have AC50 up to about 26 µM;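 on AC50: cells exposed to compound for 48 hours before viability readout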). The settings on record: SU-DIPG-XVII viability, CellTiter-Glo ATP luminescence. In general terms: ATP-based viability assays read luminescence as a measure of living cells.
The nature of assay [2]: growth inhibition of DIPG glioma cells, dose response, cell-based, SU-DIPG-XIII, MIPE4.0, CellTiter-Glo, qHTS (AID 1347061; cut-off not given, nearly all actives have AC50 up to about 37 µM;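 further: cells exposed to compound for 48 hours before readout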). Conditions: SU-DIPG-XIII viability, CellTiter-Glo ATP luminescence.
A short description of assay [3]: growth inhibition of DIPG glioma cells, dose response, cell-based, JHH-DIPG-1, MIPE4.0, CellTiter-Glo, qHTS (AID 1347062; cut-off not given, nearly all actives have AC50 up to about 27 µM;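 on AC50: cells exposed to compound for two days before readout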). Conditions: JHH-DIPG-1 viability, CellTiter-Glo ATP luminescence.
Assay [4] can be described thus: growth inhibition of DIPG glioma cells, dose response, cell-based, SU-DIPG-IV, MIPE4.0, CellTiter-Glo, qHTS (AID 1347063; cut-off not given, nearly all actives have AC50 up to about 30 µM;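 further: compound exposure lasted 48 hours before the viability readout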). The settings on record: SU-DIPG-IV viability, CellTiter-Glo ATP luminescence.
The nature of assay [5]: growth inhibition of DIPG glioma cells, dose response, cell-based, SU-DIPG-XIII, MIPE5.0, CellTiter-Glo, qHTS (AID 1347064; cut-off not given, nearly all actives have AC50 up to about 23 µM;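 on AC50: cells exposed to compound for 48 hours before the viability read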). The settings on record: SU-DIPG-XIII viability, CellTiter-Glo ATP luminescence.
Assay [6] can be described thus: SU-DIPG-VI glioma cell viability, MIPE4.0 library, CellTiter-Glo luminescence, qHTS (AID 1347066; cut-off not given, nearly all actives have AC50 up to about 30 µM;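 further: cells exposed to compound for 48 hours before readout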). The settings on record: CellTiter-Glo ATP luminescence.
A short description of assay [7]: viability loss in pontine glioma line – cell-based, SU-DIPG-XXV, MIPE5.0, CellTiter-Glo, qHTS, dose response (AID 1347065; cut-off not given, nearly all actives have AC50 up to about 26 µM;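 further: cells exposed to compound for 48 hours before ATP readout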). The settings on record: CellTiter-Glo ATP luminescence.
Assay [8] in a line: JHH-DIPG-1 glioma cell viability, MIPE5.0 library, CellTiter-Glo luminescence, qHTS (AID 1347067; cut-off not given, nearly all actives have AC50 up to about 26 µM;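 further: cells exposed to compound for 48 hours before readout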). Conditions: JHH-DIPG-1 glioma viability, CellTiter-Glo ATP luminescence.
Assay [9] is described as follows: modifiers of HSF1 nuclear foci, imaging, Selleck Cancer Library (AID 1347162; in the data active means plate-normalised HSF1 focus index below about 0.46). The settings on record: human cells, at 10 µM; SSMD: measured here: HSF1 foci SSMD mean; cell count: measured here: cell number; plate-normalised HSF1 focus index: stronger effect = lower value.
Assay [10] in a line: sensitizers of A549 cells to miR-34 induction, primary screen, imaging, A549 dox-inducible miR-34, nuclei and caspase counts (AID 1347080;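 active means compounds whose cell count with miR-34 switched on is under 0.7 times the count with it off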). The settings on record: A549 miR-34 inducible, Hoechst nuclei count, 48 h.
Assay [11] can be described thus: survival rescue of mitochondrial mutant cells in low glucose, primary screen, MELAS cybrids, Rieske KO mouse fibroblasts, CellTiter-Glo (AID 1508586;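 active means mean z-score across replicates of 1.96 or higher in either the MELAS or the Rieske mutant cell line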;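 further: z relative to plate mean and SD of compound and empty wells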).
Assay [12] can be described thus: SU-DIPG-XXV glioma cell viability, MIPE5.0 library, qHTS (AID 1347068; cut-off not given, nearly all actives have IC50 up to about 30 µM;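 on IC50: cells exposed to compound for 48 hours before viability readout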).
Assay [13] is described as follows: ovarian cancer cell viability with rucaparib, profiling panel, oncology-focused library, rucaparib conditional (AID 1508598). The settings on record: patient-derived ovarian cancer cells, CellTiter-Glo viability, 144 h, stronger effect = lower value.
[14] abbreviates: stronger effect = lower value, cell number ratio, induced over uninduced.
[15] abbreviates: measured here: relative caspase fold change +Dox/-Dox.
[16] abbreviates: measured here: total cells with miR-34 induction, stronger effect = lower value.
Where [17] appears, read: measured here: total cells without miR-34 induction.
Setting [18] is: MELAS cybrid survival, CellTiter-Glo 48 h, stronger effect = higher value.
Setting [19] is: Rieske KO mouse fibroblast survival, CellTiter-Glo 72 h.

Values joined by “and” are separate entries in the source; they are usually repeats but may differ in a detail not shown here. Identical values can stand only once. Inconclusive results are not listed. Active and inactive are the calls of the source.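 How the source made its calls, unless noted: active means normalized viability below 100% at a tested concentration; inactive means the rest.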

Turning to `C=Cc1c(C)c2cc3nc(cc4[nH]c(cc5nc(cc1[nH]2)C(C)=C5CCC(=O)O)c(CCC(=O)OC)c4C)[C@@]1(C)C3=CC=C(C(=O)OC)[C@H]1C(=O)OC`, the AC50 is 11800 nM (active) in assay [1]; 743 nM (active) in [2]; 66.2 nM (active) in assay [3]; 105 nM (active) in [4]; 9.34 µM (active) in [5]; 14.8 µM (active) in assay [6].

Regarding `CC(C)(C)c1[nH]cnc1/C=c1\[nH]c(=O)/c(=C/c2ccccc2)[nH]c1=O`, the AC50 in [1] was 37.2 nM (active); in assay [2] it was 42900 nM (active); in assay [3], 340 nM (active); in assay [4], 42900 nM (active); in assay [5], 0.166 µM (active); in assay [7], 46.8 nM (active). In addition, in assay [8], the AC50 is 52.5 nM (active). Further, the SSMD in assay [9] was 2.69. The same compound yielded a cell count in assay [9] of 7220. Besides, the plate-normalised HSF1 focus index in [9] is 1.17 (inactive).

With `CO[C@H]1/C=C/O[C@@]2(C)Oc3c(C)c(O)c4c(O)c(c(/C=N/N5CCN(C)CC5)c(O)c4c3C2=O)NC(=O)/C(C)=C\C=C\[C@H](C)[C@H](O)[C@@H](C)[C@@H](O)[C@@H](C)[C@H](OC(C)=O)[C@@H]1C`, the call in assay [1], in assay [2], in [3], in [4] and in assay [8] was inactive. In addition, in [5], the AC50 was 20.9 µM (active). The fold change is 0.839 (inactive) and 0.889 (inactive) in assay [10] (setting [14]); 1.31 and 1.13 in [10] (setting [15]). Also, the cell count is 9030 and 9880 in assay [10] (setting [16]); 10800 and 11100 in assay [10] (setting [17]). In addition, the z-score in [11] (setting [18]) was 1.76 (inactive) and 0.859 (inactive); in assay [11] (setting [19]), -0.112 and -0.159.

For the compound `Clc1ccc2c(N3CCN(CCCN4CCN(c5ccnc6cc(Cl)ccc56)CC4)CC3)ccnc2c1`, the call in [1], in [2], in assay [3], in [4], in assay [5] and in assay [6] was inactive. The outcome in [8] and in assay [12] was inactive. The fold change in [10] (setting [14]) is 0.978 (inactive); in [10] (setting [15]), 1.67. In addition, the cell count is 8600 in [10] (setting [16]) and 8790 in assay [10] (setting [17]).

`CC(C)c1cc(-c2n[nH]c(=O)n2-c2ccc3c(ccn3C)c2)c(O)cc1O`: the concentration at half-maximal activity (AC50) in [1] was 37.2 nM (active); in assay [2] it was 132 nM (active); in assay [3], 66.2 nM (active); in assay [4], 59 nM (active); in [5] it was 0.0417 µM (active); in [7], 37.2 nM (active). In assay [12], the IC50 is 83.3 nM (active). For the same compound, the fold change is 1.03 (inactive) in [10] (setting [14]) and 0.773 in assay [10] (setting [15]). Further, the cell count was determined as 1450 in assay [10] (setting [16]) and 1400 in assay [10] (setting [17]). Also, the z-score in assay [11] (setting [18]) was 3.03 (active); in assay [11] (setting [19]), 0.0782. In addition, the viability is 102% (inactive) in assay [13] (at 0.000305 µM, OCI-C5x cells, with rucaparib 10 µM, 100% = cells with rucaparib alone); 108% (inactive) in assay [13] (at 0.000305 µM, OCI-C5x cells, without rucaparib); 116% (inactive) in [13] (at 0.000305 µM, OCI-P5x cells, with rucaparib 20 µM, 100% = cells with rucaparib alone); 121% (inactive) in [13] (at 0.000305 µM, OCI-P5x cells, without rucaparib); 100% (inactive) in assay [13] (at 0.00122 µM, OCI-C5x cells, with rucaparib 10 µM, 100% = cells with rucaparib alone); 98.2% (active) in assay [13] (at 0.00122 µM, OCI-C5x cells, without rucaparib). Further, the viability in assay [13] (at 0.00122 µM, OCI-P5x cells, with rucaparib 20 µM, 100% = cells with rucaparib alone) was 124% (inactive); in [13] (at 0.00122 µM, OCI-P5x cells, without rucaparib) it was 119% (inactive); in assay [13] (at 0.00488 µM, OCI-C5x cells, with rucaparib 10 µM, 100% = cells with rucaparib alone), 96.9% (active); in assay [13] (at 0.00488 µM, OCI-C5x cells, without rucaparib) it was 110% (inactive); in assay [13] (at 0.00488 µM, OCI-P5x cells, with rucaparib 20 µM, 100% = cells with rucaparib alone) it was 126% (inactive); in [13] (at 0.00488 µM, OCI-P5x cells, without rucaparib) it was 124% (inactive). Besides, the viability was 117% (inactive) in assay [13] (at 0.0195 µM, OCI-C5x cells, with rucaparib 10 µM, 100% = cells with rucaparib alone); 117% (inactive) in assay [13] (at 0.0195 µM, OCI-C5x cells, without rucaparib); 85.2% (active) in assay [13] (at 0.0195 µM, OCI-P5x cells, with rucaparib 20 µM, 100% = cells with rucaparib alone); 104% (inactive) in [13] (at 0.0195 µM, OCI-P5x cells, without rucaparib); 44.1% (active) in assay [13] (at 0.0781 µM, OCI-C5x cells, with rucaparib 10 µM, 100% = cells with rucaparib alone); 14.7% (active) in assay [13] (at 0.0781 µM, OCI-C5x cells, without rucaparib). For the same compound, the viability in [13] (at 0.0781 µM, OCI-P5x cells, with rucaparib 20 µM, 100% = cells with rucaparib alone) is 18.8% (active); in [13] (at 0.0781 µM, OCI-P5x cells, without rucaparib) it was 10.9% (active); in assay [13] (at 0.313 µM, OCI-C5x cells, with rucaparib 10 µM, 100% = cells with rucaparib alone) it was 11.6% (active); in [13] (at 0.313 µM, OCI-C5x cells, without rucaparib), 6.96% (active); in assay [13] (at 0.313 µM, OCI-P5x cells, with rucaparib 20 µM, 100% = cells with rucaparib alone), 6.88% (active); in assay [13] (at 0.313 µM, OCI-P5x cells, without rucaparib), 5.54% (active). Besides, the viability in assay [13] (at 1.25 µM, OCI-C5x cells, with rucaparib 10 µM, 100% = cells with rucaparib alone) was 10% (active); in assay [13] (at 1.25 µM, OCI-C5x cells, without rucaparib), 6.57% (active); in assay [13] (at 1.25 µM, OCI-P5x cells, with rucaparib 20 µM, 100% = cells with rucaparib alone), 5.29% (active); in [13] (at 1.25 µM, OCI-P5x cells, without rucaparib) it was 4.83% (active); in assay [13] (at 5 µM, OCI-C5x cells, with rucaparib 10 µM, 100% = cells with rucaparib alone) it was 8.35% (active); in assay [13] (at 5 µM, OCI-C5x cells, without rucaparib) it was 6.47% (active). The viability in assay [13] (at 5 µM, OCI-P5x cells, with rucaparib 20 µM, 100% = cells with rucaparib alone) is 6.04% (active); in assay [13] (at 5 µM, OCI-P5x cells, without rucaparib), 5.33% (active).

Usually AC50 stands for the midpoint of the concentration-response curve, whichever way the signal moves. In general, IC50 refers to the concentration that gives 50% inhibition. Usually viability stands for a read-out of living cells in per cent, often relative to untreated cells.
